About 14,000 (4.5%) of roughly 310,000 compounds showed an effect of 50% or more. The effect is printed as a negative number. What follows is part of a selection rich in strong results, with near analogues and random picks from the rest.
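Also: peak tail current of the secondary pulse compared with the same well before compound.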

This experiment deals with human ether-à-go-go-related gene (hERG) potassium channel (human, UniProt Q12809). Kind of experiment: primary screen, population patch clamp on CHO cells stably expressing hERG; higher = less effect of the substance.
Chain of human ether-à-go-go-related gene (hERG) potassium channel (Q12809 whole entry, looked up): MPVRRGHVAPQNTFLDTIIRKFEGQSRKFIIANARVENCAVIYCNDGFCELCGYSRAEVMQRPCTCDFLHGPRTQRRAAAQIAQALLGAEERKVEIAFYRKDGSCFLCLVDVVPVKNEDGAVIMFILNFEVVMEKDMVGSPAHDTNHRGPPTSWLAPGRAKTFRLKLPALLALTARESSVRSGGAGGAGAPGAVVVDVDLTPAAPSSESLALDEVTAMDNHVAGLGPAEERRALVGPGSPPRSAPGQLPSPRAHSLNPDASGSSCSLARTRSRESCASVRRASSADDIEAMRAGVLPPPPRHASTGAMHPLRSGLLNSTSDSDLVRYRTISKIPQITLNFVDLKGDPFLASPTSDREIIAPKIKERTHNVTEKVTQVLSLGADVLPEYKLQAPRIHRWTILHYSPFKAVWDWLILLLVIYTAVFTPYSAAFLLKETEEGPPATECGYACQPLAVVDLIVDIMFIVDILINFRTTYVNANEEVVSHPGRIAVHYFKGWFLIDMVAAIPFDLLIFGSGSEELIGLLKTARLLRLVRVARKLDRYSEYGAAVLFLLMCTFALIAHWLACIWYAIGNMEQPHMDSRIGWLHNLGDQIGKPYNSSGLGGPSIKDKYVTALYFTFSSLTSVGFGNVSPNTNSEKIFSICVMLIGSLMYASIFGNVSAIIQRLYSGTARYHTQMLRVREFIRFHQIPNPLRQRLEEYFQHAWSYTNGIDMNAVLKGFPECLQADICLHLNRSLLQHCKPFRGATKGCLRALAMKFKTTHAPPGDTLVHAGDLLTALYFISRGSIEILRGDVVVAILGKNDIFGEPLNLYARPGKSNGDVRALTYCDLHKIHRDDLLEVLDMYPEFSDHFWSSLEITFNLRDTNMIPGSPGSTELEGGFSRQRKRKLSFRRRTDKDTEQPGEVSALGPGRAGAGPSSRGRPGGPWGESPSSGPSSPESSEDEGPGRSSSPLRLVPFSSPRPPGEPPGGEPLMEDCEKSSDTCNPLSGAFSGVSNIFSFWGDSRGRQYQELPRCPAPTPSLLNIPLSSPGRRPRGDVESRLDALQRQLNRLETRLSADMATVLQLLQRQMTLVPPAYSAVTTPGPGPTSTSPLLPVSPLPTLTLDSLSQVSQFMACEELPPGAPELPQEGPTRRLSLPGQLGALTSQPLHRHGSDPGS
On to `CCNC(=S)NC1CC2CCC(C1)N2Cc1ccccc1` (stereo not shown), for which the “hERG current change (%, negative = inhibition) at 10uM” value is listed as -20.3%.
In the case of `O=C(N/C(=C\c1cccc([N+](=O)[O-])c1)C(=O)N1CCOCC1)c1ccc([N+](=O)[O-])cc1`, the “hERG current change (%, negative = inhibition) at 10uM” value is recorded as 12.5%.
With `Cc1ccc(NC(=O)C2(C)Cc3ccccc3C(=O)O2)cc1` (stereo not shown), the “hERG current change (%, negative = inhibition) at 10uM” value is on record as -5.03%.
`COc1ccc(N(C(C)C(=O)N/N=C/c2ccc(OCC(C)C)cc2)S(C)(=O)=O)cc1` (stereo not shown): the “hERG current change (%, negative = inhibition) at 10uM” value is reported as -9.12%.
Regarding `Cn1cc(CN2CCCC(C(=O)c3ccc(-c4ccccc4)c(F)c3)C2)cn1` (stereo not shown), the “hERG current change (%, negative = inhibition) at 10uM” value is given as -55.4%.
Turning to `NNC(=O)c1ccc(Cn2cc(Br)cn2)cc1`, the “hERG current change (%, negative = inhibition) at 10uM” value was -2.07%.
Take `COc1ccccc1Nc1nc(NCCO)nc(N)c1[N+](=O)[O-]`: the “hERG current change (%, negative = inhibition) at 10uM” value is given as 2.88%.
For the compound `O=C(CN1CCCCC1)Nc1cccc(-n2cnnn2)c1`, the “hERG current change (%, negative = inhibition) at 10uM” value was 0.45%.
On to `CCOC(=O)c1nnn(CC(=O)Nc2cccc(Cl)c2C)c1C(=O)OCC`, for which the “hERG current change (%, negative = inhibition) at 10uM” value is reported as 4.51%.
Under `CSc1nsc(SC)c1NC(=O)N1CCCCC1` stands 2.74%.
As to `O=c1cc(-c2ccccc2)cc(-c2ccccc2)n1CCO`, the “hERG current change (%, negative = inhibition) at 10uM” value worked out at -21.5%.
Under `Cc1cnc(C(=O)NCCc2ccc(Cl)cc2)cn1` stands -15.8%.
On to `Cc1[nH]c2ccccc2c1CN1CCC(CO)(Cc2ccccc2)CC1`, for which the “hERG current change (%, negative = inhibition) at 10uM” value is -47.6%.
Turning to `O=C(CNc1cccc([N+](=O)[O-])c1)N/N=C/c1ccc([N+](=O)[O-])o1`, the “hERG current change (%, negative = inhibition) at 10uM” value was -36%.
Under `COc1cccc(CC(=O)OCC(=O)N(C)CC(=O)Nc2ccc(F)cc2)c1` stands -9.44%; under `Cc1nc(N2CCN(S(=O)(=O)c3ccc(Br)cc3)CC2)c2c(C)c(C)sc2n1`, -10.7%.
Consider `Clc1ccc(OCCCn2ccnc2)c(Br)c1.O=C(O)C(=O)O`, for which the “hERG current change (%, negative = inhibition) at 10uM” value is -18.6%.
As to `Nc1c(C(=O)NCCc2ccccc2)c2nc3ccccc3nc2n1CCN1CCOCC1`, the “hERG current change (%, negative = inhibition) at 10uM” value was found to be -3.49%.
Regarding `O=C1N=C(N2C=CC(=C3C=CNC=C3)C=C2)/C(=C/N=NC(=O)c2ccccc2)S1`, the “hERG current change (%, negative = inhibition) at 10uM” value is on record as 30.3%.
Under `CCc1nn(CC(=O)N2CCN(c3cc(C)ccc3C)CC2)c(=O)c2cc3occc3n12` stands 13%; under `COc1ccc(-c2cc(C(F)(F)F)nc(N3CCOCC3)n2)cc1`, 18.9%.
Take `CCCCOC(=O)Cn1c(=N)n(CCN2CCOCC2)c2ccccc21.Cl`: the “hERG current change (%, negative = inhibition) at 10uM” value is -36.3%.
As for `CC(C)CCNC(=O)CCn1nc(-c2ccccc2)ccc1=O`, the “hERG current change (%, negative = inhibition) at 10uM” value is given as -46.8%.
Take `Cc1ccc(-c2noc(-c3ccccc3C(=O)N3CCOCC3)n2)cc1`: the “hERG current change (%, negative = inhibition) at 10uM” value is reported as -12.2%.
`COCC(C)NC(=O)C(C)Oc1ccccc1` (stereo not shown): the “hERG current change (%, negative = inhibition) at 10uM” value is listed as 12%.
In the case of `COc1ccc(C(=O)N2CCN(c3ccc(C)c(C)c3)CC2)cc1OC`, the “hERG current change (%, negative = inhibition) at 10uM” value is recorded as -6.14%.
Regarding `NC(=O)C1CCCN(C(=O)c2ccc(Cl)cc2)C1` (stereo not shown), the “hERG current change (%, negative = inhibition) at 10uM” value is recorded as 6.59%.
Turning to `O=C(O)c1cc(O)ccc1NC(=O)C1CCCO1` (stereo not shown), the “hERG current change (%, negative = inhibition) at 10uM” value is reported as -0.924%.
As to `CN1CCN(NS(=O)(=O)c2ccc(Cl)cc2)CC1`, the “hERG current change (%, negative = inhibition) at 10uM” value worked out at 19.4%.
Under `Cc1cccc(CN2CCN(CC(=O)NCCCN3CCN(c4ccc(F)cc4)CC3)C2=O)c1` stands -69.8%.
Take `CCOC(=O)C1(CC2CC2)CCN(Cc2cn[nH]c2-c2cccc(F)c2)CC1`: the “hERG current change (%, negative = inhibition) at 10uM” value is given as -91.6%.
Regarding `CCCC(=O)N1CCN(c2nc3ccc(CC)cc3s2)CC1`, the “hERG current change (%, negative = inhibition) at 10uM” value was -23.4%.
With `O=C(COc1ccc(Cl)cc1)N1CCN(C(=O)c2cccs2)CC1`, the “hERG current change (%, negative = inhibition) at 10uM” value is -74.5%.
Turning to `CCOc1ccccc1C(=O)OCC(=O)Nc1ccc(OC(F)F)cc1`, the “hERG current change (%, negative = inhibition) at 10uM” value is -54%.
Under `O=C(OCC(=O)N1CCN(c2ccccc2)CC1)c1cc(Cl)ccc1[N+](=O)[O-]` stands -37%.
Under `Cc1nc2c(C#N)cnn2c2c1CCN2CC1CCCO1` (stereo not shown) stands -51.7%; under `CCCCCCCCCCCCCCCC[n+]1cccc2ccccc21.[I-]`, -71.2%; under `Cc1cc2oc(=O)c(CC(=O)NCCCN(C)C)c(C)c2c2occ(C(C)(C)C)c12`, -69.1%.
On to `OCC1(CCOc2ccccc2)CCN(Cc2cn[nH]c2-c2ccc(F)cc2)CC1`, for which the “hERG current change (%, negative = inhibition) at 10uM” value is -71.6%.
Turning to `COc1ccccc1C(=O)N/C(=C\c1cn(C)c2ccccc12)C(=O)NCCCn1ccnc1`, the “hERG current change (%, negative = inhibition) at 10uM” value was 3.22%.
For `Cc1ccc(Nc2nc(-c3c(C)nc4ncccn34)cs2)cc1`, the “hERG current change (%, negative = inhibition) at 10uM” value was -10.4%.
For the compound `COc1cc2nc(CN3CCN(S(=O)(=O)c4c(F)cccc4F)CC3)[nH]c(=O)c2cc1OC`, the “hERG current change (%, negative = inhibition) at 10uM” value is reported as -33.4%.
With `CC1CCN(CC(=O)Nc2cccc([N+](=O)[O-])c2)CC1`, the “hERG current change (%, negative = inhibition) at 10uM” value is reported as 3.53%.
Under `O=C(NCCc1ccccc1)C(NS(=O)(=O)c1cccc2nsnc12)c1ccccc1` (stereo not shown) stands -25.4%; under `COc1ccc(S(=O)(=O)N2CCCC(C(=O)NCCCn3ccnc3)C2)cc1OC` (stereo not shown), 7.83%.
Under `COc1ccc(OC)c(S(=O)(=O)N(C)CC(=O)Nc2ccccc2OC)c1` stands -20.2%; under `Cc1ccc(NC(=O)Cn2ccsc2=N)cc1S(=O)(=O)N(C)C.Cl`, -13.4%.
For the compound `O=C(CN(c1ccc([N+](=O)[O-])cc1)S(=O)(=O)c1ccccc1)N1CCCCC1`, the “hERG current change (%, negative = inhibition) at 10uM” value was -61.9%.
For the compound `CCc1ccc(CNCCc2c[nH]c3ccccc23)cc1.O=C(O)C(=O)O`, the “hERG current change (%, negative = inhibition) at 10uM” value is -40.9%.
For `CN(C)S(=O)(=O)Oc1ccsc1C(=O)Nc1ccc(Cl)cc1`, the “hERG current change (%, negative = inhibition) at 10uM” value worked out at -33.7%.
Regarding `Clc1cccc(OCCCN2CCCC2)c1Cl`, the “hERG current change (%, negative = inhibition) at 10uM” value is given as -55.5%.
Take `Cc1ccc2c(c1)c1c(n2CC(O)CN2CCCCCC2)CCCC1.Cl` (stereo not shown): the “hERG current change (%, negative = inhibition) at 10uM” value is recorded as -65.6%.

These data come from publication PMC4336329 (PLoS ONE, 2015).
